This is part of a sample that, as a whole, favours compounds with a hit. Of some 83,000 tested, about 20% had one in any assay.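 In brief: 96-well plates, 48 h treatment, single concentration, percent growth endpoint.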 Calls of active or inactive are those of the source. The calls were made as follows: active = growth percent below 10; inactive = the rest.
Key:
Assay in all cases: NCI-60 one-dose screen, 48 h (100 = growth as untreated, 0 = no growth, -100 = all killed)
Conditions in all cases: 10 µM unless noted
[1] = test system: HCT-15 colon
[2] = test system: HT29 colon
[3] = test system: SNB-75 CNS
[4] = test system: SNB-19 CNS
[5] = test system: U251 CNS
[6] = test system: PC-3 prostate
[7] = test system: SK-MEL-5 melanoma
[8] = test system: UACC-62 melanoma
[9] = test system: LOX IMVI melanoma
[10] = test system: SK-MEL-28 melanoma
[11] = test system: EKVX NSCLC
[12] = test system: SN12C renal
[13] = test system: UO-31 renal
[14] = test system: TK-10 renal
[15] = test system: ACHN renal
[16] = test system: A498 renal
[17] = test system: CCRF-CEM leukemia
[18] = test system: MOLT-4 leukemia
[19] = test system: CAKI-1 renal

Measured: growth

O=C(NOCCO)c1ccc2cncn2c1Nc1ccc(I)cc1F
active: [2] 9.38% | [8] 3.07% | [10] 3.91% | [16] -11%
inactive: [1] 66.7% | [3] 81.1% | [4] 57.8% | [5] 40.4% | [6] 81% | [7] 47% | [9] 19.9% | [11] 54.6% | [12] 68.1% | [13] 37.2% | [14] 57.2% | [15] 59.9% | [17] 77.1% | [18] 85%

CCc1cc2c(c3ccc(C(=O)CBr)cc13)CCCC2
inactive: [1] 101% | [2] 91.7% | [3] 91.5% | [4] 108% | [5] 95.1% | [6] 96% | [7] 106% | [8] 91.8% | [9] 93.3% | [10] 108% | [11] 74.3% | [12] 99.7% | [13] 81.4% | [14] 91.9% | [15] 105% | [16] 102% | [17] 114% | [18] 85.8%

O=C(O)c1ccc2c(c1)nc(Nc1cccc(Cl)c1)c1ccncc12
active: [1] 5.48% | [3] -25.6% | [5] -24.6% | [7] -64.9% | [8] -50.4% | [9] 7.77% | [10] 3.16% | [13] -14% | [14] 0.456% | [19] -16.7% | [16] -49.9% | [17] 3.22% | [18] -6.15%
inactive: [2] 19.2% | [4] 13.5% | [6] 10.1% | [11] 19.6% | [12] 12.5%

CCN(CC)C(=O)C[N+](C)(C)CCOC(c1ccccc1)c1ccccc1
inactive: [1] 101% | [2] 105% | [3] 75.4% | [4] 106% | [5] 110% | [6] 100% | [7] 103% | [8] 106% | [9] 97.7% | [10] 105% | [11] 100% | [12] 106% | [13] 93.4% | [14] 98.2% | [15] 111% | [16] 114% | [17] 112% | [18] 103%

Cc1ccc2oc(=O)cc(-c3cc(-c4cc5ccccc5oc4=O)nc(N)c3C#N)c2c1
inactive: [1] 91.1% | [2] 68.3% | [3] 34% | [4] 75.8% | [5] 54.3% | [6] 69% | [7] 60.8% | [8] 81.5% | [9] 78.2% | [10] 76.7% | [11] 79% | [12] 68.2% | [13] 48.5% | [14] 71.9% | [15] 41.6% | [16] 80.1% | [17] 93.7% | [18] 93.9%

CNC(=O)c1cnc(C)nc1-c1cc(C(C)(C)C)c(O)c(C(C)(C)C)c1
inactive: [1] 103% | [2] 106% | [3] 67.6% | [4] 87.2% | [5] 97.1% | [6] 89.3% | [7] 92.1% | [8] 90.7% | [9] 110% | [10] 107% | [11] 92.6% | [12] 100% | [13] 94.6% | [14] 101% | [15] 101% | [16] 112% | [17] 106% | [18] 95.7%

CC(C)[C@@H]1CC[C@]2(CO2)[C@@H]2C(=O)OCC(C(=O)O)=C[C@H]21
active: [1] 0.806% | [2] -1.49% | [4] 1.78% | [5] 1.81% | [7] -42.8% | [8] -67.1% | [9] -31.2% | [10] -73.4% | [12] 2.26% | [13] 5.96% | [15] 3.14% | [17] 0.852% | [18] -17.6%
inactive: [3] 20.7% | [6] 22.5% | [11] 71.5% | [14] 11.6%

CO[C@H]1C[C@@H]2CC[C@@H](C)[C@@](O)(O2)C(=O)C(=O)N2CCCC[C@H]2C(=O)O[C@H]([C@H](C)C[C@@H]2CC[C@@H](OC(=O)C(C)(CO)CO)[C@H](OC)C2)CC(=O)[C@H](C)/C=C(\C)[C@@H](O)[C@@H](OC)C(=O)[C@H](C)C[C@H](C)\C=C/C=C/C=C/1C
active: [2] 4.55% | [3] -0.0597% | [16] 8.36% | [18] 0.877%
inactive: [1] 27.3% | [4] 30.6% | [5] 19.4% | [6] 18.1% | [7] 12.9% | [8] 31.5% | [9] 22.5% | [10] 34.2% | [11] 36.8% | [12] 34.8% | [13] 15.3% | [14] 26.1% | [19] 30.9% | [17] 16.2%

CN1CCN(Cc2ccc(NC(=O)c3[nH]ncc3Nc3ncnc4sc5c(c34)CCCC5)cc2)CC1
active: [1] -69.3% | [2] -36.9% | [3] -94.2% | [4] -88.8% | [5] -84.2% | [6] -77.8% | [7] -99.9% | [8] 4.67% | [9] -91.7% | [10] -78.9% | [11] -71.2% | [12] -44.2% | [13] -82.9% | [14] -96.6% | [15] -100% | [16] -60.5% | [17] -16.2% | [18] -62.5%

CO[C@H](C(=O)N[C@@H](CCCCNC(=O)OCc1ccccc1)C(=O)OC(C)(C)C)[C@@H]1Cc2cc3cc(OC4CC(OC5CC(O)C(O)C(C)O5)C(O)C(C)O4)c(C)c(O)c3c(O)c2C(=O)[C@H]1OC1CC(OC2CC(OC3CC(C)(O)C(O)C(C)O3)C(O)C(C)O2)C(O)C(C)O1 (stereo partly drawn)
active: [2] 2.05% | [3] -94.3% | [4] -51.6% | [5] -82.3% | [6] 3.14% | [7] -97.7% | [8] -62.7% | [9] -62.8% | [10] -55.7% | [11] -25.1% | [12] -7.42% | [14] -9.57% | [15] -2.61% | [16] -89.9% | [17] 3.09% | [18] -12.6%
inactive: [1] 26.6% | [13] 10.5%

CC[C@H](CO)Nc1nc(NCc2ccccc2)c2ncn(C(C)C)c2n1
inactive: [1] 53.4% | [2] 54% | [3] 57.4% | [4] 67.9% | [5] 62.5% | [6] 70.8% | [7] 66.5% | [8] 46.8% | [9] 51.1% | [10] 55.5% | [11] 72.3% | [12] 73.4% | [13] 55.4% | [14] 92.4% | [15] 46.8% | [16] 71.3% | [17] 65.9% | [18] 49.6%

CCCc1cc2cc(-n3nc(C)c4c3CC(C)(C)CC4=O)cc(NC3CCC(O)CC3)c2c(=O)[nH]1 (stereo not drawn)
active: [2] 8.7% | [9] -18.4%
inactive: [1] 23.6% | [3] 49.4% | [4] 40% | [5] 25.6% | [6] 33% | [7] 15.8% | [8] 14.1% | [10] 36.4% | [11] 47.7% | [12] 41.4% | [13] 29.7% | [14] 40.8% | [15] 28.8% | [16] 64% | [17] 20.3% | [18] 14.7%

CCN1CCN(c2nc(C)cc(N(CCNc3ccnc4cc(Cl)ccc34)Cc3ccc4c(c3)OCO4)n2)CC1
active: [1] -6.94% | [2] -13.4% | [3] 9.98% | [5] -44.6% | [7] -96.6% | [9] -74.5% | [10] -72% | [13] -41.7% | [14] -47.1% | [15] -17.2% | [17] -1.37% | [18] -3.96%
inactive: [4] 29.9% | [6] 50.7% | [8] 44.9% | [11] 68.2% | [12] 59.3%

Clc1ccc(Nc2nccc(Nc3ccc4[nH]ncc4c3)n2)cc1
inactive: [1] 40.5% | [2] 16.6% | [3] 67.6% | [4] 78.1% | [5] 58.8% | [6] 24.9% | [7] 25.9% | [8] 33.5% | [9] 44.9% | [10] 80% | [11] 66.7% | [12] 51.6% | [13] 17.4% | [14] 61.6% | [15] 47.4% | [16] 39.1% | [18] 23%
active: [17] 5.15%

O=C1C=CC2(NN=C(c3ccccc3)N2c2ccc(Cl)cc2)c2cccc(O)c21 (stereo not drawn)
inactive: [1] 18.7% | [2] 73% | [3] 33.1% | [4] 34.8% | [5] 18.1% | [6] 39.1% | [10] 52.6% | [11] 75.1% | [12] 26.4% | [13] 28.2% | [14] 100% | [15] 61.1% | [16] 91.3% | [17] 83.1% | [18] 61.8%
active: [7] -70.2% | [8] -33.1% | [9] 2.09%

Source: PubChem BioAssay (NCI)
